The panel holds about 83,000 compounds, 20% with a hit somewhere; the sample as a whole holds those more often.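 Percent growth is the endpoint: 0 to 100 indicates growth inhibition (40 means 60% inhibition), 0 means no net growth, and negative values indicate cell death.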 A number with no mark means an inactive call. Active and inactive are the calls of the source. How the source made its calls: active means growth percent below 10; inactive means the rest.
Tests used:
Test in all cases: NCI-60 one-dose screen, 48 h (100 = growth as untreated, 0 = no growth, -100 = all killed)
[1] = system: NCI-H23 lung; conditions: 10 µM unless noted
[2] = system: NCI-H226 lung; conditions: 10 µM unless noted
[3] = system: NCI-H322M lung; conditions: 10 µM unless noted
[4] = system: NCI-H460 lung; conditions: 10 µM unless noted
[5] = system: HOP-92 NSCLC; conditions: 10 µM
[6] = system: NCI-H522 lung; conditions: 10 µM
[7] = system: A549/ATCC NSCLC; conditions: 10 µM unless noted
[8] = system: 786-0 renal; conditions: 10 µM unless noted
[9] = system: COLO 205 colon; conditions: 10 µM unless noted

SMILES | growth [1] | growth [2] | growth [3] | growth [4] | growth [5] | growth [6] | growth [7] | growth [8] | growth [9]
CC1=NN(c2cccc(Cl)c2)C(=O)/C1=C\c1cn(-c2nc(N3CCOCC3)nc(N3CCOCC3)n2)c2ccccc12 | 100% | 99.8% | 91.9% | 112% | 90.6% | 88.9% | 99.2% | 102% | 
CCOC(=O)c1c(C)oc2ncnc(Nc3ccc(NC(=O)Nc4ccc(CC)cc4)cc3)c12 | 90.7% | 104% | 102% | 106% | 94.3% | 83.5% | 89.2% | 99.8% | 
Nc1ccc(S(=O)(=O)c2ccc(NO)cc2)cc1 | 100% | 118% | 116% | 111% | 108% | 79.4% | 105% | 99.1% | 111%
COc1cc(OC)c(NC(=O)n2ncc3cc(Nc4ncnc5ccccc45)ccc32)cc1Cl | 97.5% | 104% | 14.1% | 108% | 87.3% | 72.1% | 80.3% | 73.1% | 
COC(c1ccccc1)C(Br)C(=O)c1ccccc1 (centres undefined) | 109% | 92.5% | 96.2% | 127% | 71.1% | 74.9% | 95.3% | 92.2% | 
COc1ccc2c(c1)/C(=C1/S/C(=N/c3nnc(C)s3)NC1=O)C(=O)N2Cc1ccc(Br)cc1 | 26.5% | 54.7% | 35.1% | 6.08% (active) | 25.7% | 29.6% | 20.7% | 34% | 
O=C(CCCC(=O)Nc1ccc(Cn2nnc3cc(Cl)c(Cl)cc32)cc1)Nc1ccc(CN2N=NC3C=C(Cl)C(Cl)=CC32)cc1 (centres undefined) | 62.2% | 72.7% | 74% | 84.1% | 64.7% | 62.4% | 74.5% | 85.3% | 
COc1cc2ncnc(-n3ncc4cc(NC(=O)Nc5ccc(Cl)c(Cl)c5)ccc43)c2cc1OC | -54% (active) | -63.4% (active) | -46.1% (active) | -53.9% (active) | -57.2% (active) | 1.38% (active) | 0.341% (active) | -43.4% (active) | 
Nc1nc2c(c3cnccc13)C(c1cccc(Br)c1)Cc1cnccc1-2 (centres undefined) | -0.611% (active) | 25.5% | 31.5% | 4.41% (active) | 15.6% | 3.33% (active) | 13.2% | 14.1% | 
Nc1ncn([C@@H]2O[C@H](CO)[C@@H](O)C2(F)F)c(=O)n1 | 30.6% | 52.3% | 70% | 9.34% (active) | 34.3% | 86.9% | 37.9% | 26.3% | 
N=C(N)c1ccc(-c2ccc(-c3ccc(Cl)cc3)s2)s1 | -69.9% (active) | -53.3% (active) | -74.9% (active) | -66.2% (active) | -71.6% (active) | -2.36% (active) | -69.1% (active) | -62.6% (active) | 
C=C(C)[C@@H]1CC[C@]2(COC(=O)c3ccccc3C(=O)O)CC[C@]3(C)[C@H](CC[C@@H]4[C@@]5(C)CCCNC(C)(C)[C@@H]5CC[C@]43C)[C@@H]12 | 80.7% | 66.3% | 93.3% | 55.9% | 86.1% | 78.3% | 61.4% | 84.4% | 
O=C1c2ccccc2CCc2ccccc21 | 100% | 100% | 92.7% | 108% | 78.7% | 86.4% | 98.5% | 109% | 
COc1cc2ncnc(-n3ncc4cc(NC(=O)Nc5ccccc5)ccc43)c2cc1OC | 3.14% (active) | -13.9% (active) | 30.9% | 26.8% | -20.3% (active) | 19.9% | 24.1% | 28% | 
CCOC(=O)C1=NN(c2ccccc2)C2=NC(=O)/C(=C\c3cn(-c4ccccc4)nc3-c3cc4ccccc4o3)C(=O)N12 | 95.4% | 84.7% | 89.6% | 97% | 63.5% | 89.5% | 96.8% | 99.9% | 109%
CC1=C[C@@H]2c3c(c(O)c(O)c4oc5cc(O)cc(O)c5c(=O)c34)[C@@H](c3cc(O)c(O)c4oc5cc(O)cc(O)c5c(=O)c34)[C@@H]2C(C)(C)C1 | -20.3% (active) | 8.46% (active) | 16.9% | -28.3% (active) | -15% (active) | -60.8% (active) | 9.43% (active) | -40.3% (active) | 
CCOC(=O)c1c(C)oc2ncnc(Nc3ccc(NC(=O)Nc4cccc(Cl)c4)cc3)c12 | 64.1% | 54.8% | 83.6% | 67.2% | 50.7% | 57.2% | 32.3% | 79.1% | 
C/C(CCC(=O)O)=N/Nc1ccc([N+](=O)[O-])cc1 | 87.8% | 93.3% | 93.5% | 38% | 74.9% | 61.2% | 54% | 45.7% | 
O=C1/C(=N\c2cc(=O)[nH]n2S(=O)(=O)c2ccccc2)Nc2ccccc21 | 107% | 92.4% | 105% | 105% | 89.6% | 96.7% | 111% | 106% | 114%
COc1ccc(Cn2cc3c(c2-c2ccc(O)cc2)CCc2cnoc2-3)cc1 | 20.5% | 24.1% | 18.8% | 1.39% (active) | 93.1% | 35.7% | 32.3% | 28.9% | -17.6% (active)
COc1cc(N)c2nccc(C)c2c1OC | 115% | 101% | 106% | 112% | 81.7% | 133% | 117% | 103% | 116%
O=Nc1c(-c2c(O)[nH]c3cc(Br)ccc23)[nH]c2ccccc12 | -80.8% (active) | -39.4% (active) | 16.6% | -72.8% (active) | 14.4% | -29% (active) | -61.9% (active) | 6.13% (active) | -100% (active)
O=C(Nn1cnc2ccccc21)N1CCCC1 | 111% | 105% | 86.7% | 117% | 74.1% | 104% | 109% | 80.3% | 117%
O=C(Oc1ccccc1)c1ccccc1Cl | 104% | 106% | 104% | 103% | 90.1% | 121% | 99.9% | 101% | 104%
COC(=O)/C(Br)=C/c1c[nH]c2ccc(Br)cc12 | 98.9% | 90.9% | 100% | 112% | 41.6% | 63.9% | 89.9% | 55% | 95.8%
CCC(CCCN1C(=O)c2ccccc2C1=O)Nc1cc(OC)cc2cccnc12 (centres undefined) | 97.6% | 107% | 116% | 112% | 72.4% | 103% | 106% | 103% | 119%
O=C(/C=C/c1ccc(Br)cc1)c1ccccc1 | 97.9% | 90.8% | 106% | 101% | 96.2% | 77.8% | 73% | 85.1% | 109%
CC(=N\N=C(N)N)/C(=N/N=C(N)N)c1ccccc1 | 43.1% | 91.4% | 76.4% | 93.3% | 95.2% | 94.4% | 86.2% | 101% | 6.49% (active)
C=C(NC(=O)[C@H](C(C)C)N(C)c1cccc2[nH]ccc12)C(=O)OC | 99.8% | 97.5% | 100% | 103% | 99.5% | 87.3% | 96.5% | 95.9% | 132%
FC(F)(F)c1cccc(-c2[nH]ncc2-c2nnnn2-c2ccccc2)c1 | 73.9% | 76.2% | 57.7% | 21.8% | 34.2% | 23% | 41.8% | 58.2% | 36%
